A selection: hits, their analogues and other compounds. The true share with any hit is near 3.8%.
GCN5L2 inh – blocks human GCN5L2 histone acetyltransferase. Potency, µM (series often up to 58.9 µM), without a hit: top-dose activity change, negative = inhibition, actives largely listed as inhibitors. AID 504327. GCN5L2 HAT assay, ThioGlo1 CoA-SH fluorescence. 390,000 tested, 0.21% active
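qHTS, 1536-well. 20nM enzyme, pH 7.5 HEPES/EDTA/Tween-20 buffer; 15 min compound preinc., RT. Start: 75uM H3(1-25), 70uM AcCoA, 50uM ThioGlo1. Read Ex340/Em540 at t=0 (autofluorescence flag) and t=20 min.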
VDR inh – vitamin D3 receptor (human) inhibition; P11473; VDR-SRC2-3 peptide fluorescence polarization, 2 h; Potency, µM, for inactives: max response, negative = inhibition, usual class: inhibitors; 400,000 tested, 0.93% active
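Fluorescence polarization assay of small-molecule disruption of VDR binding to coregulator peptide SRC2-3. Compounds and controls pin-transferred, then read after 2 h incubation at ambient room temperature.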
Sfp PPTase inh – blocks B. subtilis Sfp PPTase activity; Biochemical Sfp PPTase activity, qHTS; 310,000 tested, 3.5% active; Potency, µM, for the others: largest response in the series, negative = inhibition, hits mostly inhibitors; AID 1490; Q9F4F7;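 note: the enzyme is Sfp with the accession as filed and its product quenches rhodamine fluorescence; 0% = enzyme reaction without inhibitor and -100% = no enzyme wells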
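Buffer: 50 mM Hepes-Na pH 7.6, 10 mM MgCl2, 0.01% Nonidet P-40, 0.01% BSA. Enzyme 15 nM, pre-exposed to compound 15 min; substrates then added and fluorescence change tracked over 30 min.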
GLS inh – blocks human kidney-isoform glutaminase activity. AID 624170. Potency, µM (doses to about 45.5 µM), for the others: at the top dose activity change, negative = inhibition, most hits filed as inhibitors. O94925. 410,000 tested, 0.21% active. GLS enzymatic activity, qHTS titration
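hKGA in 45 mM KH2PO4 (pH 8.2), 0.02% Tween-20 with compound, then 1mM L-Glutamine (stock as added) plus glutamate oxidase/HRP/Amplex red coupling mix. Fluorescence read initially and after 30 min at RT; signal change reflects glutamate formation.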
TrxR1 substrate – rat thioredoxin reductase 1 substrate activity | O89049 | 390,000 tested, 0.01% active | purified TrxR1 substrate turnover, NADPH consumption readout | Potency, µM (series often up to 114 µM), for inactives: top-dose activity change, negative = substrate turnover; note: nearly all actives have a fitted effect of over 50% in size
Target sequence (O89049 whole entry, looked up): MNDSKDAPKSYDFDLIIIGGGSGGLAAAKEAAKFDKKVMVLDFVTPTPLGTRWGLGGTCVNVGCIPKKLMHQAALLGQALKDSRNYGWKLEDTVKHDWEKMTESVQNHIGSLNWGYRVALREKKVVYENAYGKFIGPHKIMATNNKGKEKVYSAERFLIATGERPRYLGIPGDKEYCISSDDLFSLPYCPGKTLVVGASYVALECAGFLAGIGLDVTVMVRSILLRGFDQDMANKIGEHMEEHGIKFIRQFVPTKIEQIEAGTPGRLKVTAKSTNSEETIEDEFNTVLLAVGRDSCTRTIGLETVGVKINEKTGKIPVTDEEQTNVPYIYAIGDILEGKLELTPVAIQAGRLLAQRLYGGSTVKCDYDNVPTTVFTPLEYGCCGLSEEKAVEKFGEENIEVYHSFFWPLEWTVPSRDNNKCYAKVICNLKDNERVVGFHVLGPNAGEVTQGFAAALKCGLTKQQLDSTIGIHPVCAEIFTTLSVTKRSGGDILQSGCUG
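Rat TrxR1, dispensed at 90 nM, was prereduced with 400 uM NADPH (final) for 5 min at ~22 deg C, then incubated with compound 15 min before 400 uM selenite. A first-read NADPH fluorescence drop versus no-compound background flagged substrates.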
rTrxR1 inhibitor – blocks rat thioredoxin reductase 1; O89049; recombinant rTrxR1, NADPH fluorescence consumption, selenite substrate; Potency, µM (highest dose often 114 µM), for the others: at the highest dose activity change, negative = inhibition, most hits filed as inhibitors; 390,000 tested, 1% active; note: nearly all actives have a fitted effect of over 65% in size
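Rat TrxR1 (90 nM in the dispensed reagent) was pre-reduced with 400 uM NADPH for 5 min at room temperature, then incubated with compound for 15 min. After 400 uM selenite was added, NADPH fluorescence (Ex 340/Em 450 nm) was followed for 8 min.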
The depositor's hits bear a star; ? = inconclusive; / = no result given; [ ] = remark or other dose. Calls come from the whole dose curve; as a rule, active = well fitted curve in the direction sought with a large enough effect; inconclusive = small, poorly fitted or top-dose-only effect, or another doubt; inactive = no such curve, though single readings can be large; an effect the other way counts as inactive or inconclusive. Unless noted, % is set by controls: 0 for no effect and ±100 for the full control effect; potency is the fitted concentration of half-maximal effect.

SMILES	GCN5L2 inh	VDR inh	Sfp PPTase inh	GLS inh	TrxR1 substrate	rTrxR1 inhibitor
COc1ccc(CCN2CC(C(=O)N(C)Cc3ccc(C)o3)CCC2=O)cc1 (stereo not drawn)	-0.4%	-13.9%	22.4µM*	5.0%	1.2%	50.1µM*
Cc1ccc2[nH]c3c(c2c1)CN(C(=O)CN1CCN(C(=O)c2ccco2)CC1)CC3	-2.9%	/	6.8%	/	/	/
CC1(C)CC(=O)C2=C(C1)c1c(ccc3ccccc13)NC2c1ccc(C(=O)O)cc1 (stereo not drawn)	-29.6%	-4.5%	5.1%	2.9%	285.6%[57.1 µM]	74.4%[57.1 µM]
O=C(CNC(=O)c1ccccc1)Sc1ccccc1	/	44.7µM*	/	9.5%	3.9%	12.6µM*
Cc1cc(OCC(=O)N2CCN(c3cccc(Cl)c3)CC2)c2c(C)c(C)c(=O)oc2c1	1.2%	-15.9%	39.8µM*	-0.8%	1.6%	33.2%
CC(OC(=O)CNC(=O)C1CCCCC1)C(=O)NCc1ccccc1 (stereo not drawn)	-3.0%	7.3%	/	-1.7%	3.6%	13.4%
COc1ccc(C(O)c2nc(-c3ccc(OC)c(OC)c3)cs2)cc1 (stereo not drawn)	/	/	/	7.5%	/	/
Cc1ccc(CN(Cc2cc3cc4c(cc3[nH]c2=O)OCCO4)Cc2nnnn2Cc2ccco2)cc1	?	?	10µM*	-4.0%	24.3%	?
CCc1c(C)sc(NC(=S)N2CCN(CC)CC2)c1C(=O)OC	-1.8%	-7.3%	-4.0%	10.6%	1.2%	-13.4%
O=C(CSc1ncccc1C(=O)O)NCCC1=CCCCC1	-9.5%	18.0%	20.3%	-0.4%	6.9%	18.9%
CSc1nc(O)c(C(c2ccc(O)cc2)c2c(O)nc(SC)[nH]c2=O)c(=O)[nH]1	-6.2%	?	50.1µM*	29.8%	2.5%	8.91µM*
O=C(Nc1cc(S(=O)(=O)Nc2ccc(Cl)cc2)ccc1N1CCCCC1)c1ccc(F)cc1	-13.0%	?	14.1µM*	-18.6%	-5.5%	-13.8%
CCCS(=O)(=O)c1c(S(=O)(=O)CCC)c2ccccn2c1C(=O)OC	0.5%	-10.1%	7.0%	1.1%	12.1%	39.8µM*
CCN(Cc1ccccc1)S(=O)(=O)c1ccc(C(=O)N(CCCN(C)C)c2nc3cc(C)cc(C)c3s2)cc1	-10.3%	12.7%	/	-0.9%	3.1%[57.1 µM]	14.6%[57.1 µM]
Cc1onc(-c2ccccc2Cl)c1C(=O)Nc1ccccc1C(N)=O	-3.2%	0.2%	11.1%	21.5%	-4.4%	2.5%
FC(F)(F)c1cc(-c2ccco2)nc(NCc2ccccc2)n1	33.6%	-12.5%	20µM*	2.2%	10.9%	?
CCc1ccc(CNC(=O)c2nn(-c3ccc(C)c(C)c3)nc2CO)cc1	-10.5%	0.4%	/	-8.7%	19.3%	23.1%
COc1ccc(/C(=N/Nc2ncnc3ccccc23)C(=O)O)cc1	-7.4%	10.3%	63.1µM*	15.5%	-19.9%	-29.1%
N#CC1=C2SCN(C3CCCCC3)CN2C(=O)CC1c1ccc(F)cc1 (stereo not drawn)	?	17.8µM*	/	2.2%	-12.1%	-26.2%
Cc1ccc(N2C(=O)N(CC(=O)N(C)Cc3ccccc3)C(=O)C2C)cc1 (stereo not drawn)	-9.9%	1.9%	12.9%	4.7%	3.1%	10.3%
COc1ccccc1-c1n[nH]c(=S)n1-c1ccccc1	-5.1%	-3.2%	-13.1%	-5.0%	1.5%	?
Cn1nc(-c2ccc(F)cc2)nc2c(=O)n(C)c(=O)nc1-2	/	-4.3%	/	/	22.4µM*	28.2µM*
C=CCOc1cccc(C2/C(=C(/O)c3ccccc3)C(=O)C(=O)N2CCN2CCOCC2)c1 (stereo not drawn)	?	-8.4%	13.2%	9.7%	-15.0%	?
COc1ccccc1OC(C)C(=O)NCC1(N2CCOCC2)CCCCC1 (stereo not drawn)	-7.2%	-8.0%	/	2.1%	0.9%	12.4%
Cn1c(=O)c2nc(SCC(=O)Nc3ccc(OC(F)(F)F)cc3)n(C)c2n(C)c1=O	-2.0%	14.1%	/	0.3%	1.0%[57.1 µM]	7.7%[57.1 µM]
SMILES	GCN5L2 inh	VDR inh	Sfp PPTase inh	GLS inh	TrxR1 substrate	rTrxR1 inhibitor
O=C1/C(=C\c2ccccn2)SC(=S)N1Nc1ncc(C(F)(F)F)cc1Cl	-19.2%	?	50.1µM*	-2.3%	-12.7%	?
CCCCCCCCCCCCCCCCn1cc[n+](Cc2ccccc2)c1C	8.91µM*	85.0%	12.6µM*	/	/	/
N#Cc1c(NC(=O)C2CC2)sc2c1CCCCC2	-8.4%	-13.1%	?	-0.9%	-5.5%	-12.9%
CC(C)OCCCNC(=S)Nc1ccc(S(N)(=O)=O)cc1	-5.0%	?	2.24µM*	-20.4%	-9.4%[11.4 µM]	-3.6%
Cn1c(=O)c(C(=O)COC(=O)c2cc(-c3ccco3)nc3ccccc23)c(N)n(Cc2ccccc2)c1=O	?	/	31.6µM*	/	/	/
COc1ccc(NC(=O)c2cc3ccccc3cc2O)cc1	0.4%	44.7µM*	-25.9%	3.7%	-4.9%[57.1 µM]	-28.9%[57.1 µM]
COc1ccc(-n2c(C)cc(C3=NNC(=NC4CC4)SC3)c2C)cc1	-5.4%	6.1%	-108.1%	0.0%	-0.8%	23.0%[57.1 µM]
Nc1nc(=S)c2ncn(C3CCCCC3)c2[nH]1	/	7.5%	/	-17.0%	0.8%[2.29 µM]	-4.2%[2.29 µM]
O=C1CN(C(=O)COc2ccc(Cl)c(Cl)c2)c2ccccc2N1	3.3%	-3.1%	/	-3.5%	-4.8%	8.7%
CCc1ccc(-c2nc(CS(=O)CC(=O)NCCc3ccc(Cl)cc3)c(C)o2)cc1 (stereo not drawn)	-3.5%	4.7%	/	3.7%	1.1%[57.1 µM]	-0.3%[57.1 µM]
CC(=O)[C@@H]1[C@@H](C(=O)c2ccc(F)cc2)[C@]2(C(=O)Nc3ccccc32)[C@H]2C=Cc3cc(F)ccc3N12	-5.3%	0.6%	20µM*	?	-1.4%	-32.3%
O=C(Nc1ccccc1)Nc1ccc(F)c([N+](=O)[O-])c1	-0.6%	-1.7%	-12.6%	-1.7%	-18.6%	-20.2%
COc1cccc(-c2cncnc2Nc2ccc(F)cc2)c1	?	50.1µM*	79.4µM*	/	/	/
O=C(CSc1nnc(-c2ccncc2)n1Cc1ccccc1)NC1CCCCC1	-16.9%	-5.9%	5.9%	-24.3%	-0.8%	18.2%
O=C(CCN1CCOCC1)c1ccc2c(c1)OCCO2	-1.1%	56.2µM*	-14.7%	-4.1%	6.9%	3.98µM*
O=C(CSc1nnc(-c2cc3ccccc3cc2O)n1Cc1ccco1)N1CCc2ccccc2C1	-2.2%	3.7%	44.7µM*	8.3%	6.6%[57.1 µM]	?

Assay outcomes: PubChem, National Center for Advancing Translational Sciences (NCATS)
